# Inconclusive results are not listed. Calls of active or inactive are those of the source. The call rests on the fitted dose curve; in most records, active means well fitted curve in the direction sought with a large enough effect; inconclusive means small, poorly fitted or top-dose-only effect, or another doubt; inactive means no such curve, though single readings can be large; an effect the other way counts as inactive or inconclusive.
# Key:
# [1] = Quantitative High-Throughput drug screen in 47 multiple myeloma cell lines against the NCATS MIPE library collection: FR4_PLB cell viability assay (AID 1918924; further: nearly all actives have a fitted effect of over 35% in size)
# In short: (§1)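 Myeloma cells (500 per well) were exposed to MIPE 4.0 compounds by pin transfer and incubated 48 hours at 37C, 5% CO2. Viability was read as ATP by CellTiter-Glo luminescence, normalised to DMSO (100%) and media-only (0%) wells.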
# [2] = Quantitative High-Throughput drug screen in 47 multiple myeloma cell lines against the NCATS MIPE library collection: EJM_DSMZ cell viability assay (AID 1918926; further: nearly all actives have a fitted effect of over 30% in size)
# In short: (§2)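 qHTS of the MIPE 4.0 collection: 500 myeloma cells/well, 48 h drug exposure at 37C in 5% CO2, then CellTiter-Glo for 5 min at room temperature before luminescence reading.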
# [3] = Quantitative High-Throughput drug screen in 47 multiple myeloma cell lines against the NCATS MIPE library collection: AMO1_DSMZ cell viability assay (AID 1918927; further: nearly all actives have a fitted effect of over 30% in size)
# In short: as §2
# [4] = Quantitative High-Throughput drug screen in 47 multiple myeloma cell lines against the NCATS MIPE library collection: ARP1_JJKsccF8 cell viability assay (AID 1918928; further: nearly all actives have a fitted effect of over 40% in size)
# In short: (§3)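 Viability screen: myeloma cells (500/well) incubated 48 h at 37 °C, humidified 5% CO2, with pinned library compounds; CellTiter-Glo added, luminescence read; DMSO wells set 100%, medium-only wells 0%.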
# [5] = Quantitative High-Throughput drug screen in 47 multiple myeloma cell lines against the NCATS MIPE library collection: ARD_JJKsccE7 cell viability assay (AID 1918929)
# In short: as §2
# [6] = Quantitative High-Throughput drug screen in 47 multiple myeloma cell lines against the NCATS MIPE library collection: Karpas620_DSMZ cell viability assay (AID 1918959); further: nearly all actives have a fitted effect of over 30% in size
# In short: as §1
# [7] = Quantitative High-Throughput drug screen in 47 multiple myeloma cell lines against the NCATS MIPE library collection: KMM1_JCRB cell viability assay (AID 1918960); further: nearly all actives have a fitted effect of over 30% in size
# In short: as §3
# [8] = Quantitative High-Throughput drug screen in 47 multiple myeloma cell lines against the NCATS MIPE library collection: KHM11_PLB cell viability assay (AID 1918962); further: nearly all actives have a fitted effect of over 35% in size
# In short: as §1
# [9] = Quantitative High-Throughput drug screen in 47 multiple myeloma cell lines against the NCATS MIPE library collection: JJN3_DSMZ cell viability assay (AID 1918966; further: nearly all actives have a fitted effect of over 50% in size)
# In short: as §2
# [10] = Quantitative High-Throughput drug screen in 47 multiple myeloma cell lines against the NCATS MIPE library collection: Karpas25_ECACC cell viability assay (AID 1918968; further: nearly all actives have a fitted effect of over 35% in size)
# In short: as §2
# [11] = Quantitative High-Throughput drug screen in 47 multiple myeloma cell lines against the NCATS MIPE library collection: KMS27_JCRB cell viability assay (AID 1918970); further: nearly all actives have a fitted effect of over 30% in size
# In short: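 CellTiter-Glo luminescence after 48 h drug exposure at 37 °C; 500 cells/well, 1536-well format, pin-tool compound addition; DMSO = 100%, media-only = 0% viability.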
# [12] = Quantitative High-Throughput drug screen in 47 multiple myeloma cell lines against the NCATS MIPE library collection: KMS12PE_JCRB cell viability assay (AID 1918972); further: nearly all actives have a fitted effect of over 30% in size
# In short: (§4)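 CellTiter-Glo ATP luminescence gave viability after 48 h compound treatment at 37C of 500 multiple myeloma cells per well. Normalisation used DMSO-only wells as 100% and media-only wells as 0% viability; primary qHTS of approved and investigational drugs.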
# [13] = Quantitative High-Throughput drug screen in 47 multiple myeloma cell lines against the NCATS MIPE library collection: Karpas417_ECACC cell viability assay (AID 1918961); conditions: Karpas417 myeloma viability, CellTiter-Glo ATP luminescence, 48 h; viability (% of DMSO): at 45.8 µM (top of the series)
# In short: as §4
# [14] = Quantitative High-Throughput drug screen in 47 multiple myeloma cell lines against the NCATS MIPE library collection: JIM3_ECACC cell viability assay (AID 1918963; further: nearly all actives have a fitted effect of over 35% in size)
# In short: as §1
# [15] = Quantitative High-Throughput drug screen in 47 multiple myeloma cell lines against the NCATS MIPE library collection: KMS12BM_JCRB cell viability assay (AID 1918971); further: nearly all actives have a fitted effect of over 35% in size
# In short: as §2
# [16] = Quantitative High-Throughput drug screen in 47 multiple myeloma cell lines against the NCATS MIPE library collection: KMS20_JCRB cell viability assay (AID 1918973); further: nearly all actives have a fitted effect of over 45% in size
# In short: as §2
# [17] = Quantitative High-Throughput drug screen in 47 multiple myeloma cell lines against the NCATS MIPE library collection: Delta47_JCRB cell viability assay (AID 1918925; further: nearly all actives have a fitted effect of over 45% in size)
# In short: as §2
# [18] = Quantitative High-Throughput drug screen in 47 multiple myeloma cell lines against the NCATS MIPE library collection: H1112_PLB cell viability assay (AID 1918967; further: nearly all actives have a fitted effect of over 30% in size)
# In short: as §2
# [19] = Quantitative High-Throughput drug screen in 47 multiple myeloma cell lines against the NCATS MIPE library collection: JIM1_ECACC cell viability assay (AID 1918964)
# In short: as §2
# [20] = Quantitative High-Throughput drug screen in 47 multiple myeloma cell lines against the NCATS MIPE library collection: INA6_PLB cell viability assay (AID 1918965; further: nearly all actives have a fitted effect of over 55% in size)
# In short: as §4
# Potency means the concentration at half of the fitted maximal effect.
SMILES,Potency [1],Potency [2],Potency [3],Potency [4],Potency [5],Potency [6],Potency [7],Potency [8],Potency [9],Potency [10],Potency [11],Potency [12],Potency [13],Potency [14],Potency [15],Potency [16],Potency [17],Potency [18],Potency [19],Potency [20]
CC#CCn1c(N2CCC[C@@H](N)C2)nc2c1c(=O)n(Cc1nc(C)c3ccccc3n1)c(=O)n2C,inactive,inactive,inactive,2.96 µM (active),inactive,inactive,inactive,inactive,3.72 µM (active),14.8 µM (active),inactive,inactive,,,,,,,,
CN(C)C1CCN(C(=O)c2ccc(NC(=O)Nc3nc(N4CCOCC4)nc(N4CCOCC4)n3)cc2)CC1,0.0093 µM (active),0.166 µM (active),1.18 µM (active),0.0166 µM (active),,,,,,,,0.105 µM (active),0.0662 µM (active),0.209 µM (active),0.0083 µM (active),0.105 µM (active),,,,
Cc1nnc(C(C)C)n1C1C[C@H]2CC[C@@H](C1)N2CC[C@H](NC(=O)C1CCC(F)(F)CC1)c1ccccc1 (stereo not given in full),inactive,,inactive,inactive,,,,,,,,,,inactive,,,16.6 µM (active),14.8 µM (active),,
O=c1c(-c2ccc(O)cc2)coc2cc(O[C@@H]3O[C@H](CO)[C@H](O)[C@H](O)[C@H]3O)ccc12,inactive,inactive,inactive,3.72 µM (active),inactive,inactive,inactive,,inactive,,,inactive,,,inactive,,,,inactive,
Cc1cnc(C(=O)O)c[n+]1[O-],inactive,inactive,inactive,,,inactive,inactive,inactive,,inactive,inactive,inactive,inactive,inactive,inactive,,,inactive,,inactive
O=c1cc(-c2cccc3c2Sc2ccccc2S3)oc(N2CCOCC2)c1,26.4 µM (active),,16.6 µM (active),,,18.7 µM (active),,,,14.8 µM (active),,16.6 µM (active),,16.6 µM (active),23.5 µM (active),13.2 µM (active),5.26 µM (active),20.9 µM (active),16.6 µM (active),18.7 µM (active)
CN1CCN(CCOc2cc(OC3CCOCC3)c3c(Nc4c(Cl)ccc5c4OCO5)ncnc3c2)CC1,18.7 µM (active),,18.7 µM (active),,18.7 µM (active),18.7 µM (active),14.8 µM (active),18.7 µM (active),,,16.6 µM (active),14.8 µM (active),,23.5 µM (active),,8.33 µM (active),23.5 µM (active),23.5 µM (active),20.9 µM (active),2.96 µM (active)
CN(C)CCC=C1c2ccccc2COc2ccc(CC(=O)O)cc21,inactive,inactive,inactive,inactive,inactive,inactive,,,,,inactive,inactive,,inactive,inactive,inactive,,,inactive,
OC[C@H]1O[C@@H](n2cnc3c2NC=NC[C@@H]3O)C[C@H]1O,inactive,,inactive,,inactive,14.8 µM (active),inactive,inactive,,,13.2 µM (active),inactive,inactive,,,,inactive,18.7 µM (active),inactive,inactive
O=C(NCc1ccncc1)C12C[C@H]3C[C@@H](C1)CC(c1ccc(Cl)cc1)(C3)C2,14.8 µM (active),,9.35 µM (active),,18.7 µM (active),9.35 µM (active),23.5 µM (active),inactive,,20.9 µM (active),8.33 µM (active),26.4 µM (active),,23.5 µM (active),20.9 µM (active),,16.6 µM (active),13.2 µM (active),13.2 µM (active),20.9 µM (active)
CC1(C)CCC(CN2CCN(c3ccc(C(=O)NS(=O)(=O)c4ccc(NCC5CCOCC5)c([N+](=O)[O-])c4)c(Oc4cnc5[nH]ccc5c4)c3)CC2)=C(c2ccc(Cl)cc2)C1,20.9 µM (active),20.9 µM (active),9.35 µM (active),,,0.332 µM (active),8.33 µM (active),,,,0.118 µM (active),0.0833 µM (active),,inactive,0.0526 µM (active),,,0.264 µM (active),,
COC(=O)N[C@H](C(=O)N1CCC[C@@H]1c1ncc(-c2ccc(-c3ccc(-c4cnc([C@@H]5CCCN5C(=O)[C@@H](NC(=O)OC)C(C)C)[nH]4)cc3)cc2)[nH]1)C(C)C,23.5 µM (active),,,,,16.6 µM (active),16.6 µM (active),,,23.5 µM (active),23.5 µM (active),16.6 µM (active),,18.7 µM (active),20.9 µM (active),,20.9 µM (active),,20.9 µM (active),
CCN(CC)CCOc1ccc(C(=C(Cl)c2ccccc2)c2ccccc2)cc1,inactive,,18.7 µM (active),inactive,,,,,,,,,,inactive,inactive,,29.6 µM (active),,,inactive
CC(C)(C)c1cc(C(=O)O)c(NC(=O)Nc2ccc3[nH]ncc3c2)s1,inactive,inactive,inactive,,,inactive,inactive,inactive,,,inactive,,,inactive,,,,,inactive,inactive
COCCOC(=O)C1=C(C)NC2=C(C(=O)CC(c3ccccc3OC)C2)C1c1cccc(O)c1 (stereo not given),14.8 µM (active),,11.8 µM (active),,1.66 µM (active),,,11.8 µM (active),,,,,,20.9 µM (active),10.5 µM (active),4.18 µM (active),1.05 µM (active),,9.35 µM (active),1.66 µM (active)

# — PubChem BioAssay (NCATS)
